The values below come from PubChem BioAssay (NCATS).

Active and inactive are the calls of the source. Entries that show only a call come without a potency. Calls follow the shape of the dose curve; as a rule, active = well fitted inhibition curve with a large enough effect; inconclusive = small, poorly fitted or top-dose-only effect; inactive = flat fitted curve, though single readings scatter.
Potency is read from the fitted curve at half-maximal effect.

The assay concerns the target Luciferin 4-monooxygenase (Photinus pyralis) (UniProt P08659). The experiment in a line: Primary firefly luciferase (FLuc) qHTS assay for identification of artifact compounds. (AID 1845220). Also: nearly all actives have a fitted effect of over 60% in size. As to conditions: purified firefly luciferase, luminescence, 5 min; series mostly up to 54.1 µM. A digest of the protocol:
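qHTS, 15 min compound preincubation with substrate (10 uM luciferin, 10 uM ATP) at RT, then 10 nM FLuc; 5 min; luminescence; % inhibition vs no-enzyme/DMSO controls, 4-parameter Hill fit.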
For `O=C(O)c1ccnc2cc(C(OCCN3CCCCC3)c3ccccc3Cl)[nH]c12` (stereo not given), the Potency result was “inactive”.
Consider `CCC(C)(C#N)O[C@@H]1O[C@H](CO)[C@@H](O)[C@H](O)[C@H]1O` (stereo not given in full), for which the Potency result is “inactive”.
The same measure, in the same setting: for `COc1cc(CCNCc2ccccc2O)c(OC)cc1C#N` the value was “inactive”.
Still for that read-out and setting: for `C=C(CO)C(=O)O[C@H]1C/C(C)=C/CC/C(CO)=C/[C@H]2OC(=O)C(=C)[C@H]12` the value was “inactive”; for `CN1C(=O)N(c2ccc(C#N)c(C(F)(F)F)c2)C(=O)[C@]1(CO)c1ccccc1`, “inactive”.
Still for that read-out and setting: for `C[C@@](O)(COc1ccc(C#N)cc1)C(=O)Nc1ccc(C#N)c(C(F)(F)F)c1` the value was “inactive”.
Turning to `COC(=O)C12C(=O)C(C)(O)C(=O)C1(C)C(C)=CC1C34CCC(OC3=O)C(C)(CO)C4CCC12C` (stereo not given), the Potency entry is “inactive”.
The same measure, in the same setting: for `CC12CCC3C(CCC4(O)CC(O)CCC34C=O)C1(O)CCC2C1=CC(=O)OC1` (stereo not given) the value was “inactive”; for `COC1CC(OC2CCC3(C=O)C(CCC4C3CCC3(C)C(C5=CC(=O)OC5)CCC43O)C2)OC(C)C1OC1OC(CO)C(O)C(O)C1O` (stereo not given), “inactive”.
Still for that read-out and setting: for `OCCCCC#Cc1cncc(OC[C@@H]2CCN2)c1` the value was “inactive”; for `COC(=O)C1(C)CCC(O)C2(C)c3c(O)cc(C(C)C)cc3C(O)C(OC(C)=O)C12` (stereo not given), “inactive”.
On to `COC1CC(OC2CCC3(C)C(=CCC4C3CCC3(C)C(C(C)OC5OC(COC6OC(CO)C(O)C(O)C6O)C(O)C(O)C5O)CCC43O)C2)OC(C)C1OC1OC(C)C(O)C(OC)C1O` (stereo not given), for which the outcome was “inactive [at 11.6 µM]”.
As to `CC1=C2C[C@H]3[C@@H](CC=C4C[C@@H](O)CC[C@@]43C)[C@@H]2CC[C@]12O[C@@H]1C[C@H](C)CN[C@H]1[C@H]2C`, the Potency result is “inactive”.
The same measure, in the same setting: for `CO[C@@H]1[C@H](O)[C@@H](O[C@@H]2C[C@H]3CC[C@@H]4C(CC[C@]5(C)[C@@H](C6=CC(=O)OC6)CC[C@]45O)[C@@]3(C)[C@H](O)C2)O[C@H](C)[C@@H]1O[C@@H]1O[C@H](CO)[C@@H](O)[C@H](O)[C@H]1O` (stereo not given in full) the value was “inactive”; for `N#C[C@@H](O[C@@H]1O[C@H](CO[C@@H]2O[C@H](CO)[C@@H](O)[C@H](O)[C@H]2O)[C@@H](O)[C@H](O)[C@H]1O)c1ccccc1`, “inactive”; for `CO[C@H]1[C@H](O)[C@H](O[C@H]2CC[C@]3(C)C4CC[C@]5(C)[C@H](C6=CC(=O)OC6)CC[C@]5(O)C4CC[C@@H]3C2)O[C@@H](C)[C@@H]1O` (stereo not given in full), 7.38 µM (active).
The same measure, in the same setting: for `COC1CC(O[C@H]2CC[C@]3(C=O)C4CC[C@]5(C)[C@@H](C6=CC(=O)OC6)CC[C@]5(O)[C@@H]4CC[C@]3(O)C2)OC(C)C1O[C@@H]1O[C@H](CO)[C@@H](O)[C@H](O)[C@H]1O` (stereo not given in full) the value was “inactive”.
Consider `C=CC(C)(O)CC/C=C(\C)C(=O)O[C@H]1[C@H](O)[C@@H](CO)O[C@@H](OC(=O)[C@]23CCC(C)(C)CC2C2=CCC4[C@@]5(C)CC[C@H](O[C@@H]6O[C@H](CO[C@@H]7OC[C@H](O)[C@H](O)[C@H]7O[C@@H]7OC[C@@H](O)[C@H](O)[C@H]7O)[C@@H](O)[C@H](O)[C@H]6O)C(C)(C)C5CC[C@@]4(C)[C@]2(C)CC3)[C@@H]1OC1OC(C)C(O[C@@H]2OC[C@@H](O)[C@H](O[C@@H]3OC[C@@H](O)[C@H](O)[C@H]3O)[C@H]2O)C(O)C1O` (stereo not given in full), for which the outcome is “inactive [at 11.6 µM]”.
`CCc1c(C(=O)C(N)=O)c2c(OCC(=O)OC)cccc2n1Cc1ccccc1`: the Potency result was “inactive”.
Same read-out and setting: for `Cc1cc(C(=O)CN2CCCC2)c(C)n1-c1ccc(F)cc1` the value was “inactive”; for `COC1=CC(=O)O[C@@H](CCc2ccccc2)C1`, “inactive”.
Still for that read-out and setting: for `C=C1[C@@H]2CC[C@@]3(C)[C@H](c4ccoc4)OC(=O)C[C@]13O[C@H]1CC(=O)C(C)(C)[C@H](C(OC(C)=O)C(=O)OC)[C@]12C` (stereo not given in full) the value was “inactive”.
The same measure, in the same setting: for `CCN1C[C@]2(OC(=O)c3ccccc3NC(C)=O)CC[C@H](OC)[C@@]34[C@@H]2C[C@@H]([C@@H]13)[C@@]1(O)C[C@H](OC)[C@H]2C[C@@H]4[C@]1(O)[C@H]2OC` the value was “inactive”; for `COC1C(O)C(OC2CCC3(C=O)C(CCC4C3CCC3(C)C(C5=CC(=O)OC5)CCC43O)C2)OC(C)C1OC1OC(CO)C(O)C(O)C1O` (stereo not given), “inactive”.
As to `C/C=C(\C)C(=O)OC1C(C)OC(OC2C(C)OC(OC3CCC4(C)C(=CCC5C4CCC4(C)C(C(C)OC6OC(COC7OC(CO)C(O)C(O)C7O)C(O)C(O)C6O)CCC54O)C3)CC2OC)C(O)C1OC` (stereo not given), the outcome is “inactive [at 11.6 µM]”.
On to `CCN1C[C@]2(COC(=O)c3ccccc3N3C(=O)C[C@H](C)C3=O)CC[C@H](OC)[C@@]34[C@@H]5C[C@H]6[C@H](OC)[C@@H]5[C@](O)(C[C@@H]6OC)[C@](O)([C@@H](OC)[C@H]23)[C@@H]14`, for which the Potency result was “inactive”.
On the same count and under the same terms, for `CN1CCCC1CCOC(c1cc2nccc(C(=O)O)c2[nH]1)c1ccccc1Cl` (stereo not given) the value was “inactive”; for `CC(N)Cc1c[nH]c2ccccc12` (stereo not given), “inactive”.
Still for that read-out and setting: for `CCN1C[C@]2(COC)[C@H](O)C[C@H](OC)[C@]34[C@@H]5C[C@]6(O)[C@H](OC(=O)c7ccccc7)[C@@H]5[C@@](O)([C@H]([C@H](OC)[C@H]23)[C@@H]14)[C@@H](O)[C@@H]6OC` the value was “inactive”; for `Clc1ccc(OCC2=NCCN2)cc1Cl`, “inactive”; for `CC(=O)OC1CC(O)C(C)(C)C2CC(OC(C)=O)C3(C)C(CCC4(C)C(c5ccoc5)C(=O)C5OC543)C12C` (stereo not given), “inactive”.
For the compound `CN(C)CCc1c[nH]c2ccc(CN3CCN(C)S3(=O)=O)cc12`, the Potency entry is “inactive”.
On the same count and under the same terms, for `COc1cc2c(cc1OC)[C@@]13CCN4CC5=CCO[C@H]6CC(=O)N2[C@H]1[C@H]6[C@H]5C[C@H]43` the value was “inactive”.
As for `C[C@H]1C(=O)O[C@H]2[C@H](O)[C@]34C5OC(=O)[C@]3(O[C@@H]3OC(=O)[C@H](O)C34[C@H](C(C)(C)C)[C@H]5O)C12O` (stereo not given in full), the Potency entry is “inactive”.
As for `C[C@]12CC[C@@H](O)C[C@H]1CC[C@@H]1[C@@H]2CC[C@]2(C)C(=O)CC[C@@H]12`, the Potency result is “inactive”.
